# Screening results from PubChem.
# Rab9 prom act: Rab9 promoter activation | AID 485297 | Huh7 Rab9 promoter-luciferase reporter, luminescence, 24 h | Potency, µM (titrated, usually from 9.22 µM), usual class: activators | 2.8% of 320,000 active; note: nearly all actives have a fitted effect of over 60% in size
#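 Steps: seed 1500 Huh7 Rab9-luc cells per well, rest 2 h at 37 °C; add compound in DMSO; incubate 24 h; add luciferase reagent, 10 min ambient; read luminescence.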
# ELG1 genotox: genotoxicity induction in ELG1-luciferase HEK293T cells; Potency, µM (top dose mostly 46 µM), actives largely listed as activators; 1.3% of 330,000 active; HEK293T ELG1-luciferase reporter, luminescence, 16 h; AID 504466; note: nearly all actives have a fitted effect of over 60% in size
#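 16 hr compound incubation (37 °C, 5% CO2) of HEK293T cells carrying luciferase-tagged ELG1; luciferase then measured by ONE-Glo luminescence after 30 min at RT.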
# NPC1 prom act: NPC1 promoter activation; Huh7 NPC1 promoter luciferase reporter, 24 h; Potency, µM (titrated, usually from 9.22 µM), actives largely listed as activators; 2.4% of 320,000 active; note: nearly all actives have a fitted effect of over 60% in size
#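 Readout is luciferase luminescence, reflecting NPC1 promoter activation in stably transfected Huh7 cells after 24 h compound exposure at 37 °C in reduced-serum medium with 10% FBS.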
# SMN2 splice up: enhancers of SMN2 splice variant expression | HEK293 SMN2-luciferase splicing reporter, luminescence, 30-36 h | Potency, µM (series often up to 46.1 µM), hits mostly activators | 2.8% of 210,000 active | AID 1458; note: nearly all actives have a fitted effect of over 55% in size
#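 HEK293 cells carry an SMN2 […]–luciferase reporter in which exon 7 inclusion puts luciferase in frame. Cells were plated 10-12 h before compound addition, then incubated 30-36 h at 37C. ONE-Glo luminescence was read; sodium butyrate at 4.5 mM final served as control.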
# Luc counter: Kinase-Glo luciferase inhibition (counter-screen); Q27757; Kinase-Glo luciferase, ATP luminescence, 8 min; Potency, µM (doses to about 38.3 µM), usual class: inhibitors; 0.28% of 200,000 active; note: nearly all actives have a fitted effect of over 60% in size
#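 Kinase-Glo luciferase light output from ATP and luciferin was measured with 10 uM ATP, within the enzyme's linear range. Buffer: 50 mM imidazole pH 7.2, 50 mM KCl, 7 mM MgCl2, 0.01% Tween 20, 0.05% BSA; luminescence read after 8 min at ambient temperature.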
# FLuc counter: counter-screen for miR-21 project: firefly luciferase inhibitors or activators; P08659; purified FLuc, Km substrates, luminescence inhibition; Potency, µM (top dose mostly 57.5 µM), hits mostly inhibitors; 6.9% of 360,000 active; AID 588342; note: nearly all actives have a fitted effect of over 55% in size
# Target sequence (P08659 whole entry, looked up): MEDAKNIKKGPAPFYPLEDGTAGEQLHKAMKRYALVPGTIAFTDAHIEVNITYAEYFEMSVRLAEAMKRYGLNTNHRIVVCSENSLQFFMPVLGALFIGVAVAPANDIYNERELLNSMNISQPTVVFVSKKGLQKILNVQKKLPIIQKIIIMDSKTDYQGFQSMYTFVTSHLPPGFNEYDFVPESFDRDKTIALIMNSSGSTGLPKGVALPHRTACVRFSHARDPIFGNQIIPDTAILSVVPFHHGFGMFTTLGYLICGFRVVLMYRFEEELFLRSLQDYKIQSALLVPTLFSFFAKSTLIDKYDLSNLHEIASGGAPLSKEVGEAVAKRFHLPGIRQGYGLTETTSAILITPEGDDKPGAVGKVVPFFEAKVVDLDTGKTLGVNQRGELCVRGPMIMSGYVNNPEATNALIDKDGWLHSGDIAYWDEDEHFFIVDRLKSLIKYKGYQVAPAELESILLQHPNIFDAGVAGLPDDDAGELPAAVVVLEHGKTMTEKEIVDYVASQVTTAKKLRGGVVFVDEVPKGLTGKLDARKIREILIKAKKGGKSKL
#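 Biochemical qHTS of compounds, final roughly 60 µM downward over six points, against 10 nM purified firefly luciferase using Km concentrations of substrates (10 uM D-luciferin, 10 uM ATP) in Tris acetate pH 7.5 buffer; luminescence output.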
# Hits are given with their value; i = inactive; ? = inconclusive; nt = not tested or not shown; ! = not active in a repeat. The list is not random: actives were taken first. Their share in the collection is about 7.5%. Calls come from the whole dose curve; as a rule, active = well fitted curve in the direction sought with a large enough effect; inconclusive = small, poorly fitted or top-dose-only effect, or another doubt; inactive = no such curve, though single readings can be large; an effect the other way counts as inactive or inconclusive.
SMILES,Rab9 prom act,ELG1 genotox,NPC1 prom act,SMN2 splice up,Luc counter,FLuc counter
CC(=O)NS(=O)(=O)c1ccc(NC(=O)c2cc(-c3cccs3)nc3ccccc23)cc1,i,i,i,i,i,?
COC(=O)[C@@H](Cc1c[nH]c2ccccc12)NC(=O)c1cc(=O)[nH]c2ccccc12,i,i,i,nt,nt,i
CCOc1ccc(CCNC(=O)c2ccc(CS(=O)Cc3cccc(Cl)c3)o2)cc1 (stereo unspecified),i,i,i,nt,nt,17µM
CN(C)c1cccc(C(=O)OCC(=O)c2ccc[nH]2)c1,1.4µM,?,3.2µM,nt,nt,11µM
Cc1ccc(-c2nc3cccnc3s2)cc1NC(=O)Cc1ccccc1,nt,nt,nt,nt,nt,1.1µM
CCOC(=O)COc1ccc(-c2nnc(-c3ccccc3)o2)cc1,i,i,i,nt,i,6.01µM
Cn1cccc1/C=N/NC(=O)Cc1cccs1,i,i,i,nt,nt,i
COc1cccc(/C=N/Nc2nc3ccccc3[nH]2)c1O,i,?,i,nt,nt,2.7µM
O=c1[nH]c(/C=C/c2ccccc2[N+](=O)[O-])nc2ccccc12,?,i,?,i,i,i
CCCCCc1ccc(-c2cn(Cc3ccc(C)cc3)nn2)cc1,3.5µM,i,?,nt,nt,?
CCOC(=O)CSc1ncnc2c1cnn2-c1ccc(Cl)cc1,i,i,i,i,i,9.53µM
COc1ccc(CCNC(=O)CCSCc2ccccc2Cl)cc1OC,nt,nt,nt,nt,nt,i
O=C(CCn1c(=O)c2cccn2c2ccc(F)cc21)NCCc1ccccc1Cl,nt,nt,nt,nt,nt,i
O=C(NNc1cc(Br)c(O)c(Br)c1)c1ccccc1,i,i,i,i,i,21µM
Cc1ccc(S(=O)(=O)Nc2ccc3cn[nH]c3c2)cc1,i,i,i,nt,nt,i
Cn1c(CO)nc2cc(N)ccc21,i,i,i,nt,i,16.9µM
COc1cc(-c2ccc(N=Nc3ccc4c(S(=O)(=O)O)cc(S(=O)(=O)O)c(N)c4c3O)c(OC)c2)ccc1N=Nc1ccc2c(S(=O)(=O)O)cc(S(=O)(=O)O)c(N)c2c1O,nt,nt,nt,i,10µM!,nt
CSc1ccccc1OCc1cc(C(=O)NCc2cccc(C)n2)no1,4µM,?,2.8µM,nt,nt,12µM
COc1c(C)cccc1C(=O)Nc1ccc(CN2CCOCC2)cc1,2.5µM,?,3.2µM,16µM,i,17µM
CC(C)c1nnc(NC(=O)c2ccc3ccccc3c2)s1,1µM,?,1µM,nt,nt,2.1µM
CCN(CC(=O)NCc1ccc(F)cc1)C(=O)CCNS(=O)(=O)c1cccc(C)c1,i,i,i,nt,nt,i
O=C(/C=C/c1ccc2ccccc2n1)N1CCN(S(=O)(=O)c2ccccc2F)CC1,i,i,i,nt,nt,i
COc1nc2cc(C)ccc2cc1-c1noc(-c2cccnc2)n1,i,i,i,i,i,i
O=C(COc1ccc2c(c1)OCO2)NCc1cccs1,nt,i,nt,nt,nt,nt
COc1ccc(C2C(C(=O)Nc3ccccc3)=C(C)Nc3c(C(=O)Nc4ccccc4)cnn32)cc1 (stereo unspecified),nt,nt,nt,nt,nt,i
SMILES,Rab9 prom act,ELG1 genotox,NPC1 prom act,SMN2 splice up,Luc counter,FLuc counter
O=C(CNC(=O)c1ccccc1)c1ccccc1,0.45µM,?,0.71µM,nt,nt,6.7µM
CCCCNC(=O)CSc1nc2n[nH]c(C)c2c(=N)n1-c1ccccc1CC,nt,nt,nt,nt,nt,i
O=C1CC2(CCN(C(=O)c3ccc(F)cc3)CC2)Oc2ccccc21,i,i,i,nt,nt,i
O=C(NC(=O)c1ccccc1)Nc1ccccc1,0.631µM,?,0.447µM,nt,nt,?
COc1cc2cc(CCCOC(=O)CCCC(=O)O)oc(=O)c2cc1OC,i,i,i,nt,nt,i
Cc1cc(C(=O)N2CC(C)CC(C)C2)c(C)o1 (stereo unspecified),i,i,i,nt,nt,i
C/C(=N\Nc1nc2ccccc2[nH]1)c1ccc2c(c1)OCCO2,i,i,i,nt,nt,6µM
COc1ccc(NCc2cc3cc4c(cc3n(CC(=O)Nc3ccc(F)cc3)c2=O)OCCO4)cc1,nt,nt,nt,nt,nt,i
O=[N+]([O-])c1ccccc1OCCOc1ccccc1[N+](=O)[O-],2µM,i,3.5µM,nt,nt,i
O=C(CCc1ccccc1)N(Cc1cccnc1)c1nc2c(F)cc(F)cc2s1,nt,nt,nt,nt,nt,i
Oc1ccc(COCc2ccccc2)c2cccnc12,i,8.2µM,i,i,i,19µM
COCCn1c(C)cc(C(=O)CSc2nc3ccccc3s2)c1C,0.5µM,?,0.35µM,i,i,0.54µM
Oc1c(Br)cc(Br)cc1C=Nc1ccc2c(c1)OCCO2,i,?,i,i,i,24µM
CCOC(=O)c1c(S(=O)(=O)N2CCCC(C(=O)NCc3ccccc3OC)C2)c(C)n(C)c1C (stereo unspecified),nt,nt,nt,nt,nt,i
Nc1nc2ccccc2[nH]1,i,i,i,i,nt,i
COc1ccc(OC)c(-c2csc(NC(=O)c3ccccc3F)n2)c1,i,i,i,nt,nt,15µM
COc1cccc(-c2nn(-c3ccccc3)cc2C(=O)O)c1,i,i,i,i,i,?
CC(C)(C)n1ncc2c(=O)n(Cc3cccc(Cl)c3Cl)cnc21,nt,nt,nt,nt,nt,i
COc1ccccc1C(=O)Nc1nc(N)n(-c2ccccc2)n1,i,i,i,i,i,12µM
CCn1cc(C(=O)NCCc2ccc(Cl)cc2)c(=O)c2cc(S(=O)(=O)N3CCOCC3)ccc21,nt,nt,nt,i,nt,i
Cc1cccc(-c2nc(C#N)c(NC3CCCCC3)o2)c1,1.78µM,?,2.51µM,10µM,i,7.57µM
Cc1nc(N)sc1N=Nc1ccc(F)cc1,?,12µM,?,i,i,12µM
COc1cccc(/C=N/NC(=O)c2ccc(=O)n(C)c2)c1OC,i,i,i,i,i,i
O=C(NC1=NC2CCCCC2N1)c1ccccc1 (stereo unspecified),0.316µM,0.581µM,0.398µM,i,?,1.51µM
CCOC(=O)CNC(=O)c1sc(NC(=O)c2cccc(F)c2)nc1C,i,?,i,i,i,21µM
SMILES,Rab9 prom act,ELG1 genotox,NPC1 prom act,SMN2 splice up,Luc counter,FLuc counter
Cc1cc(C(=O)NCc2ccco2)on1,i,i,i,i,i,i
CC(C)=CCC1=C(O)c2ccccc2C(=O)C1=O,nt,nt,nt,4µM,i,nt
Cc1cccc(CNC(=O)Cn2c(-c3cccs3)cc3ccccc32)c1,nt,nt,nt,nt,nt,i
CC(C)CCOCc1nc2sc3c(c2c(=O)[nH]1)CCC(C)C3 (stereo unspecified),i,?,i,i,i,i
N#C/C(=C\c1ccncc1)c1ccccn1,i,i,i,nt,nt,i
CCn1cc(C(=O)OCc2ccccc2)c(=O)c2ccc(C)nc21,i,i,i,i,i,i
